# Screening data (PubChem)
# N370S GC: inhibits or activates N370S mutant glucocerebrosidase; P04062; N370S GC spleen homogenate, 4MU-glucoside fluorescence; Potency, µM (titrated, usually from 59.4 µM), for inactives: at the top dose activity change, negative = inhibition, most hits filed as inhibitors; 0.092% of 330,000 active; AID 2101;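 note: 0% = full enzyme activity and -100% = no enzyme basal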
# GAA inh: inhibitors of human lysosomal alpha-glucosidase | P10253 | purified human GAA, 4-MU-alpha-glucoside fluorescence | Potency, µM (doses to about 76.9 µM), inactives show at the top dose activity change, negative = inhibition, hits mostly inhibitors | 0.005% of 200,000 active;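 note: plate controls were uninhibited enzyme wells for no effect and no-enzyme background for full effect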
#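 Human enzyme at 4 nM with 400 uM 4-methylumbelliferyl-alpha-D-pyranoside, citrate/phosphate buffer pH 5.0, 0.005% Tween-20, 20 min at room temperature. Compounds up to 77 uM. 4-MU fluorescence (Ex 365/Em 440) read after NaOH/glycine stop; AC50 from Hill fit.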
# Lamin A splicing: modulators of lamin A splicing; HeLa LMNA splicing GFP/RFP minigene ratio, 48 h; 0.01% of 200,000 active; AID 1487; Potency, µM (series often up to 46.1 µM), for the others: at the highest dose ratio change, negative = inhibition, most hits filed as inhibitors; active = well fitted inhibition curve with a large enough effect in the signal ratio, with a control signal flat, not every such curve was filed as active; inconclusive = small, poorly fitted or top-dose-only effect, or effect the other way, or a change in a side signal; the % refers to the signal ratio
#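 S3 HeLa stable clones carrying a lamin A-EGFP splicing minigene plus DsRed2 were seeded at 600 cells/well in Opti-MEM with 2% FBS, pin-dosed and incubated 48 h at 37°C. Acumen cytometry (488 nm) gave the GFP/RFP total-intensity ratio.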
# aGlu spleen mod: inhibits or activates alpha-glucosidase in human spleen homogenate. human spleen homogenate, 4-MU-alpha-glucoside fluorescence. Potency, µM (doses to about 79.9 µM), inactives show at the top dose activity change, negative = inhibition, most hits filed as inhibitors. 0.006% of 240,000 active;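 note: 0% = enzyme with vehicle and -100% = no enzyme basal signal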
#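 Enzyme source: human spleen homogenate, 1 ug/well. Buffer 50 mM citric acid/K phosphate pH 5.0, 0.01% Tween-20. 4-MU-alpha-glucoside 1 mM; 37 C x 40 min; NaOH/glycine stop; fluorescence.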
# Luc counter: counter-screen: inhibitors of Kinase-Glo firefly luciferase; AID 1379; Potency, µM (titrated, usually from 38.3 µM), inactives show top-dose activity change, negative = inhibition, actives largely listed as inhibitors; Q27757; 0.28% of 200,000 active; Kinase-Glo luciferase, ATP luminescence, 8 min; note: nearly all actives have a fitted effect of over 60% in size
#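 Luminescence was the read-out, taken after 8-minute incubation at ambient temperature. Luciferase turned over luciferin with 10 uM ATP in imidazole pH 7.2 buffer containing KCl, MgCl2, Tween 20 and BSA.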
# GAA glycogen: GAA glycogen-cleavage inhibition or activation | Potency, µM (top dose mostly 76.4 µM), for the others: at the top dose activity change, negative = inhibition, most hits filed as inhibitors | AID 2100 | recombinant GAA, glycogen substrate, Amplex Red glucose oxidase fluorescence | 0.38% of 300,000 active;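 note: 0% = full enzyme reaction and -100% = no-enzyme basal signal; the screen sought inhibitors and activators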
#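 Recombinant human enzyme (4 nM); glycogen substrate; 37 C, 40 min, pH 5.0. Readout: coupled glucose oxidase/Amplex Red fluorescence.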
# Starred values were filed as active, the others as inactive; ? = inconclusive; . = no result given; ! = repeats disagree; [ ] = dose if it differs, or a comment. A selection: hits, their analogues and other compounds. The true share with any hit is near 0.52%. Unless noted, calls come from the whole dose curve; as a rule, active = well fitted curve in the direction sought with a large enough effect; inconclusive = small, poorly fitted or top-dose-only effect, or another doubt; inactive = no such curve, though single readings can be large; an effect the other way counts as inactive or inconclusive. Unless noted, % is set by controls: 0 for no effect and ±100 for the full control effect; potency is the fitted concentration of half-maximal effect.
SMILES,N370S GC,GAA inh,Lamin A splicing,aGlu spleen mod,Luc counter,GAA glycogen
C[C@@H]1O[C@@H](O[C@H]2CC[C@@H](O[C@H]3[C@H](O)C[C@H](c4ccc5c(c4O)C(=O)C4=C(C5=O)[C@@]5(O)C(=O)C[C@](C)(O[C@H]6CC[C@H](O[C@H]7C=CC(=O)[C@H](C)O7)[C@H](C)O6)C[C@@]5(O)C=C4)O[C@@H]3C)O[C@H]2C)C=CC1=O,-2.2%,.,.,-7.3%,.,.
CN(C)C(=O)Oc1ccc(-c2cn3cc(Cl)ccc3n2)cc1,4.1%,-3.1%,19.6%,-5.6%,14.1µM*,14.0%
c1ccc2c(c1)Nc1ccccc1S2,-2.5%,2.4%[15.4 µM],?,-3.5%,-0.9%,17.8µM*
CC(=O)OCC[N+](C)(C)C,11.4%,-0.6%[15.4 µM],1.9%,1.7%,-1.7%,9.92µM*!
CCCCC[CH2][Hg][S]C1=C2N=CNC2NC(N)=N1 (stereo not given),.,.,.,.,-5.0%[7.66 µM],.
CC(=O)[O][Hg][c]1ccccc1,-10.8%,.,?,-7.9%,12.6µM*,.
Cc1onc(-c2ccccc2)c1C(=O)N1CCC2(CC1)OCCO2,2.8%,-2.0%,?,-10.6%,2.8%,7.8%
O=C1Nc2ccccc2Sc2ccccc21,21.0%,-3.3%,-12.8%[9.22 µM],-3.1%,0.5%,20.4%
Cc1[nH]c2ccc(OC(F)(F)F)cc2c1CCNCc1ccc(Cl)cc1,?,.,.,.,.,2.3%
CCOc1cccc(CNCCc2c(C)[nH]c3ccc(OC(F)(F)F)cc23)c1O,8.91µM*,.,.,.,.,3.0%
C[N+](C)(C)CCOC(=O)CBr,1.3%,.,3.0%,-1.4%,0.8%,.
Nc1ncnc2c1ncn2[C@@H]1O[C@H](COP(=O)(O)CP(=O)(O)OP(=O)(O)O)[C@H](O)[C@H]1O,0.2%,.,?,3.6%,-13.5%,.
Oc1ccc(/C=N/NP(=S)(c2ccccc2)c2ccccc2)c(O)c1O,.,?,15.7%,-4.3%,2.0%,15.8µM*
C=CCN1CCc2cccc3c2[C@H]1Cc1ccc(O)c(O)c1-3,-11.7%,.,.,.,.,6.31µM*
Oc1ccc(/C=N/NP(=S)(c2ccccc2)c2ccccc2)cc1O,1.9%,-6.9%,2.2%,-2.3%,-2.0%,15.8µM*
Nc1ncnc2c1ncn2[C@@H]1O[C@H](COP(=O)(O)OP(=O)(O)OP(=O)(O)O)[C@H]2OC3(O[C@H]21)C([N+](=O)[O-])=CC(=[N+]([O-])[O-])C=C3[N+](=O)[O-] (stereo not given in full),9.6%,.,.,23.3%,2.82µM*,.
CN(C)c1ccc(/C=C/c2cc[n+](C)c3ccccc23)cc1,20.5%,8.3%,.,0.5%,12.6µM*,9.1%
C[C@H]1C2C=C[C@H]1[C@@H](C(=O)O)[C@@H]2c1c2ccc(=O)c(O)c-2oc2c(O)c(O)ccc12,.,.,.,.,-8.0%[7.66 µM],.
O=S(=O)(NCCO)c1cc[c]([Sb])cc1,.,.,.,.,-4.2%[7.66 µM],.
Oc1ccccc1/C=N/NP(=S)(c1ccccc1)c1ccccc1,5.1%,-7.4%,?,-0.6%,3.9%,-2.6%
Oc1cc2c(cc1O)[C@H]1c3ccccc3CN[C@@H]1CC2,-4.3%,-6.5%[15.4 µM],.,7.1%,.,2.51µM*
COc1cc2c(cc1OC)[C@@]13CCN4C=C5CCO[C@H]6CC(=O)N2[C@@H]1C6[C@H]5C[C@H]43 (stereo not given in full),.,.,.,.,-4.1%[7.66 µM],.
Oc1cc2c(cc1O)[C@H]1c3ccccc3CN[C@H]1CC2,-14.9%,.,.,-2.0%,3.4%,.
Cc1onc(-c2ccccc2)c1C(=O)Nc1ccc(S(=O)(=O)N2CCCC2)cc1,-7.8%,-2.5%,-3.9%[46 µM],2.0%,-1.0%,14.1µM*
Cc1cc[c]([Sb]2[O]C([C@H](O)[C@H](O)C(=O)O)[C@@H](CO)[O]2)cc1 (stereo not given in full),.,.,.,.,-0.5%[7.66 µM],.
Nc1ccc2c3c(cccc13)CC2,-2.6%,3.8%,?,-11.0%,-3.8%,25.1µM*
C=C[C@@H]1CN2CC[C@H]1CC2[C@H](O)c1ccnc2ccccc12 (stereo not given in full),.,.,.,.,2.4%[7.66 µM],.
Cc1[nH]c2ccc(OC(F)(F)F)cc2c1CCNCc1cccc([N+](=O)[O-])c1,15.8µM*,.,.,.,.,-1.5%
